This passage reports growth inhibition results from PubChem BioAssay (NCI).

Compounds without any hit were thinned out: in the full panel of roughly 79,000, 15% have a hit. Values without a mark were called inactive. Calls of active or inactive are those of the source. Cut-off read from the data, not from the text of the source: active = growth inhibition above about 70%; inactive = the rest.

Experiment [1] can be described thus: NCI Yeast Anticancer Drug Screen. Data for the rad50 strain (AID 155).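 Note: 0% = growth of vehicle-only cultures of the same strain.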 The following applies: S. cerevisiae rad50 strain growth inhibition, active compounds read high. The procedure, abridged: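 Relative growth inhibition (compound vs vehicle) was measured in yeast with a defined repair-gene alteration.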
Experiment [2] is described as follows: NCI Yeast Anticancer Drug Screen. Data for the mec2-1 strain (AID 157). The following applies: S. cerevisiae mec2-1 strain, active compounds read high. In outline:
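Growth inhibition is read against vehicle-treated controls after compound exposure of the mec2-1 yeast strain, which is defective in DNA damage repair or cell cycle control.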

Experiment [3] can be described thus: NCI Yeast Anticancer Drug Screen. Data for the sgs1 mgt1 strain (AID 161).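 Note: 0% = growth of cultures given vehicle only.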 To be noted: S. cerevisiae sgs1 mgt1 strain, active compounds read high. The procedure, abridged:
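Yeast cells carrying a defined DNA-repair defect were exposed to test compounds. Growth inhibition was measured relative to vehicle-treated controls.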

A short description of experiment [4]: NCI Yeast Anticancer Drug Screen. Data for the cln2 rad14 strain (AID 165).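 Note: 0% = growth equal to vehicle treated cultures.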 The following applies: S. cerevisiae cln2 rad14 strain, active compounds read high. The procedure, abridged: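 Growth inhibition, relative to vehicle-treated controls, is the read-out. The test organism is a yeast strain with defined genetic alterations, cln2 rad14.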
Experiment [5] is described as follows: NCI Yeast Anticancer Drug Screen. Data for the bub3 strain (AID 167). The following applies: S. cerevisiae bub3 mutant strain, active compounds read high. The procedure, abridged:
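Screening used yeast with an engineered genetic alteration affecting cell cycle control. Compound-exposed cultures were compared with vehicle cultures, and reduced growth was taken as inhibition.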

Experiment [6] in a line: NCI Yeast Anticancer Drug Screen. Data for the mlh1 rad18 strain (AID 175). The following applies: S. cerevisiae mlh1 rad18 strain growth inhibition, active compounds read high. In outline:
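Cells of a genetically altered yeast strain, deficient in DNA damage repair, were treated with compound. Their growth was then compared with that of vehicle-treated cultures to give inhibition.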

[7] abbreviates: at 5.0 µM (retest, dose inferred, filed as 0.5).
[8] abbreviates: at 50.0 µM (retest, dose inferred, filed as 5.0).

As to `CC1(C)N=C(N)N=C(N)N1c1cccc(CCCCC(=O)CCl)c1`, the growth inhibition in experiment [1] (setting [7]) is 15%; in experiment [1] (setting [8]), 89% (active); in experiment [1] (at 50.0 µM), 95.8% (active); in experiment [2] (setting [7]), 0%; in experiment [2] (setting [8]), 72% (active); in experiment [2] (at 50.0 µM) it was 95% (active). Besides, the growth inhibition was -5% in experiment [3] (setting [7]); 79% (active) in experiment [3] (setting [8]); 95.9% (active) in experiment [3] (at 50.0 µM); -5% in experiment [4] (setting [7]); 62% in experiment [4] (setting [8]); 81.6% (active) in experiment [4] (at 50.0 µM). Also, the growth inhibition in experiment [5] (setting [7]) was -5%; in experiment [5] (setting [8]), 51%; in experiment [5] (at 50.0 µM) it was 86.7% (active); in experiment [6] (setting [7]), -18%; in experiment [6] (setting [8]), 91% (active); in experiment [6] (at 50.0 µM), 97.8% (active).

As to `CCC1(C)CCC2(C)C(CCC3C4(C)CCCC32OC4=O)C1` (configuration not stated), the growth inhibition was 16% in experiment [1] (setting [7]); 93% (active) in experiment [1] (setting [8]); 97.5% (active) in experiment [1] (at 50.0 µM); -2% in experiment [2] (setting [7]); 96% (active) in experiment [2] (setting [8]); 94.3% (active) in experiment [2] (at 50.0 µM). Further, the growth inhibition was 2% in experiment [3] (setting [7]); 97% (active) in experiment [3] (setting [8]); 96.8% (active) in experiment [3] (at 50.0 µM); -9% in experiment [4] (setting [7]); 92% (active) in experiment [4] (setting [8]); 91.9% (active) in experiment [4] (at 50.0 µM). Further, the growth inhibition in experiment [5] (setting [7]) was 15%; in experiment [5] (setting [8]), 98% (active); in experiment [5] (at 50.0 µM), 96.2% (active); in experiment [6] (setting [7]), -10%; in experiment [6] (setting [8]), 92% (active); in experiment [6] (at 50.0 µM), 92.2% (active).

For the compound `CC(/C(=N/NC(=O)C(N)=O)c1c(Cl)ccc(Cl)c1O)C1(O)C(=O)Nc2ccccc21` (configuration not stated), the growth inhibition is 9% in experiment [1] (setting [7]); 53% in experiment [1] (setting [8]); 53.8% in experiment [1] (at 50.0 µM); 2% in experiment [2] (setting [7]); 29% in experiment [2] (setting [8]); 57.4% in experiment [2] (at 50.0 µM). For the same compound, the growth inhibition in experiment [3] (setting [7]) was 9%; in experiment [3] (setting [8]) it was 53%; in experiment [3] (at 50.0 µM), 52.5%; in experiment [4] (setting [7]), 14%; in experiment [4] (setting [8]), 18%; in experiment [4] (at 50.0 µM), 20.5%. The growth inhibition was 4% in experiment [5] (setting [7]); 52% in experiment [5] (setting [8]); 44% in experiment [5] (at 50.0 µM); 9% in experiment [6] (setting [7]); 32% in experiment [6] (setting [8]); 86.5% (active) in experiment [6] (at 50.0 µM).

With `Oc1c(Br)cc(Cl)cc1C(c1cc(Cl)cc(Br)c1O)C(Cl)(Cl)Cl`, the growth inhibition in experiment [1] (setting [7]) was 0%; in experiment [1] (setting [8]), 98% (active); in experiment [1] (at 50.0 µM), 96% (active); in experiment [2] (setting [7]), 2%; in experiment [2] (setting [8]), 99% (active); in experiment [2] (at 50.0 µM), 98.2% (active). The growth inhibition is 3% in experiment [3] (setting [7]); 99% (active) in experiment [3] (setting [8]); 97.8% (active) in experiment [3] (at 50.0 µM); -5% in experiment [4] (setting [7]); 98% (active) in experiment [4] (setting [8]); 97.2% (active) in experiment [4] (at 50.0 µM). Further, the growth inhibition is -1% in experiment [5] (setting [7]); 98% (active) in experiment [5] (setting [8]); 97.1% (active) in experiment [5] (at 50.0 µM); 5% in experiment [6] (setting [7]); 98% (active) in experiment [6] (setting [8]); 90.8% (active) in experiment [6] (at 50.0 µM).

As for `Clc1ccccc1CN1COc2c(ccc3cccnc23)C1`, the growth inhibition in experiment [1] (setting [7]) was 9%; in experiment [1] (setting [8]), 21%; in experiment [1] (at 50.0 µM), 69%; in experiment [2] (setting [7]), 12%; in experiment [2] (setting [8]), 16%; in experiment [2] (at 50.0 µM), 32.9%. Further, the growth inhibition in experiment [3] (setting [7]) was 7%; in experiment [3] (setting [8]) it was 51%; in experiment [3] (at 50.0 µM), 55.5%; in experiment [4] (setting [7]), 0%; in experiment [4] (setting [8]), 44%; in experiment [4] (at 50.0 µM) it was 13.3%. Further, the growth inhibition in experiment [5] (setting [7]) was 7%; in experiment [5] (setting [8]), 31%; in experiment [5] (at 50.0 µM), 26.1%; in experiment [6] (setting [7]) it was 19%; in experiment [6] (setting [8]), 72% (active); in experiment [6] (at 50.0 µM), 41.6%.

With `Cc1cc2c(cc1Cl)Sc1nnc(C)n1S2(=O)=O`, the growth inhibition in experiment [1] (setting [7]) was 18%; in experiment [1] (setting [8]), 81% (active); in experiment [1] (at 50.0 µM), 74.8% (active); in experiment [2] (setting [7]) it was 14%; in experiment [2] (setting [8]) it was 59%; in experiment [2] (at 50.0 µM) it was 71% (active). Besides, the growth inhibition was 3% in experiment [3] (setting [7]); 34% in experiment [3] (setting [8]); 62.2% in experiment [3] (at 50.0 µM); 17% in experiment [4] (setting [7]); 34% in experiment [4] (setting [8]); 48.8% in experiment [4] (at 50.0 µM). Further, the growth inhibition in experiment [5] (setting [7]) is -12%; in experiment [5] (setting [8]) it was 85% (active); in experiment [5] (at 50.0 µM), 84.3% (active); in experiment [6] (setting [7]) it was 9%; in experiment [6] (setting [8]) it was 75% (active); in experiment [6] (at 50.0 µM), 75.6% (active).

For the compound `CCCCCCCCSCc1ccc(N)cc1`, the growth inhibition was 23% in experiment [1] (setting [7]); 97% (active) in experiment [1] (setting [8]); 89.7% (active) in experiment [1] (at 50.0 µM); 12% in experiment [2] (setting [7]); 98% (active) in experiment [2] (setting [8]); 91.4% (active) in experiment [2] (at 50.0 µM). Further, the growth inhibition was 37% in experiment [3] (setting [7]); 98% (active) in experiment [3] (setting [8]); 90.5% (active) in experiment [3] (at 50.0 µM); 39% in experiment [4] (setting [7]); 98% (active) in experiment [4] (setting [8]); 89.5% (active) in experiment [4] (at 50.0 µM). Besides, the growth inhibition was 51% in experiment [5] (setting [7]); 98% (active) in experiment [5] (setting [8]); 89% (active) in experiment [5] (at 50.0 µM); 20% in experiment [6] (setting [7]); 97% (active) in experiment [6] (setting [8]); 89.6% (active) in experiment [6] (at 50.0 µM).

As to `Cn1c2c(c3ccccc31)CCN1C[C@@H]3CCCC[C@H]3C[C@@H]21`, the growth inhibition in experiment [1] (setting [7]) is 0%; in experiment [1] (setting [8]), 55%; in experiment [1] (at 50.0 µM), 65%; in experiment [2] (setting [7]) it was 0%; in experiment [2] (setting [8]) it was 2%; in experiment [2] (at 50.0 µM), 8.8%. The growth inhibition in experiment [3] (setting [7]) is -2%; in experiment [3] (setting [8]) it was -1%; in experiment [3] (at 50.0 µM) it was 74.4% (active); in experiment [4] (setting [7]), 6%; in experiment [4] (setting [8]), -6%; in experiment [4] (at 50.0 µM), -58.1%. The growth inhibition is 2% in experiment [5] (setting [7]); 0% in experiment [5] (setting [8]); 62.5% in experiment [5] (at 50.0 µM); 0% in experiment [6] (setting [7]); 25% in experiment [6] (setting [8]); 30.1% in experiment [6] (at 50.0 µM).

Turning to `CC1OC(OC2C(OC3CCC4(C)C(CCC5(C)C4CC=C4C6CC(C)(C)CCC6(CO)C(O)CC45C)C3(C)C)OC(C(=O)O)C(OC3OC(COC4OC(CO)C(O)C(O)C4O)C(O)C(O)C3O)C2O)C(O)C(O)C1O` (configuration not stated), the growth inhibition was -21% in experiment [1] (setting [7]); 99% (active) in experiment [1] (setting [8]); 92.7% (active) in experiment [1] (at 50.0 µM); -22% in experiment [2] (setting [7]); 100% (active) in experiment [2] (setting [8]); 94.2% (active) in experiment [2] (at 50.0 µM). Besides, the growth inhibition in experiment [3] (setting [7]) was -14%; in experiment [3] (setting [8]), 98% (active); in experiment [3] (at 50.0 µM), 94.4% (active); in experiment [4] (setting [7]) it was 15%; in experiment [4] (setting [8]), 99% (active); in experiment [4] (at 50.0 µM) it was 92.5% (active). Besides, the growth inhibition in experiment [5] (setting [7]) was -9%; in experiment [5] (setting [8]), 99% (active); in experiment [5] (at 50.0 µM), 93.4% (active); in experiment [6] (setting [7]) it was 9%; in experiment [6] (setting [8]) it was 99% (active); in experiment [6] (at 50.0 µM), 93.5% (active).
